PubChem BioAssay AID1347414 (National Center for Advancing Translational Sciences (NCATS), 2020)
Results filed as inconclusive are left out. A number with no mark means an inactive call. The source made the active and inactive calls. Calls come from the whole dose curve; as a rule, active = well fitted inhibition curve with a large enough effect; inconclusive = small, poorly fitted or top-dose-only effect; inactive = no such curve, though single readings can be large or run the other way.

Test: qHTS to identify inhibitors of the type 1 interferon - major histocompatibility complex class I in skeletal muscle: Secondary screen by immunofluorescence; note: nearly all actives have a fitted effect of over 70% in size;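 for activity change, negative = inhibition: digitonin at 100 µM served as the cytotoxic control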
Conditions: C25cl48 myoblasts, IFN-b induced HLA-ABC immunofluorescence, 24 h, Viability; series mostly up to 49.8 µM; activity change, negative = inhibition: at the top concentration
Description: Assay Submitter (PI): Travis B. Kinder Ph.D. & James Inglese Ph.D. Assay Development and Screening Technology Laboratory (ADST) National Center for Advancing Translational Sciences (NCATS), Rockville, MD National Institute of Health (NIH), Bethesda, Maryland Idiopathic inflammatory myopathies, collectively referred to as myositis, are a group of rare autoimmune diseases characterized by skeletal muscle inflammation, weakness, and usually accompanied by systemic pathologies of the skin, lungs, or vasculature. Current immunosuppressive therapies and glucocorticoids are often not curative and are accompanied by harsh side effects, especially in children with juvenile myositis. We initiated a drug repurposing and development program to identify more targeted, less toxic therapeutics to treat myositis. Although its cause is not known, muscle from a subset of patients have an abundance of the inflammatory type 1 interferon (IFN) and a down-stream product major histocompatibility complex class I (MHC class I), which are both thought to contribute to damage and weakness. We conducted quantitative high throughput screening (qHTS) on 6,576 compounds (4,679 unique) through a series of cell-based assays to identify those that inhibit the IFN-stimulated expression of MHC class I in muscle precursor cells (myoblasts). The compound identification and evaluation strategy utilized a primary screen with reporter-tagged MHC class I in genome-engineered myoblasts, ATP content counter screen for viability, HLA-ABC immunofluorescence secondary screen, and HLA-B RT-qPCR tertiary screen. To verify activity of compounds identified by qHTS in HLA-B HiBit reporter cells, compounds were assayed by high throughput HLA-ABC immunofluorescence. Briefly, 216 compounds identified from primary and counter screening as inhibitory with minimal cytotoxicity were dispensed into black/clear bottom […] using acoustic dispensing in an 11-point, 1:3 titration with a high final concentration of 50 uM. Normal immortalized human myoblasts C25cl48 were added to the plates with 4.0 ng/ml human IFN-beta for 24 hours, fixed, stained by immunofluorescence for HLA-ABC protein, nuclei, and cell body, and analyzed by laser scanning cytometry as described by Auld et al., 2006. References: Auld DS, Johnson RL, Zhang Y, Veith H, Jadhav A, Yasgar A, Simeonov A, Zheng W, Martinez ED, Westwick JK, Austin CP, Inglese J. 2006. Fluorescent protein-based cellular assays analyzed by laser-scanning microplate cytometry in 1536-well plate format. Methods Enzymol 414:566-89. doi:10.1016/S0076-6879(06)14029-X
PROTOCOL TABLE (as described by Inglese et al., 2007) SEQUENCE No. (e.g., 1, 2, 3, etc.); […] (e.g., Cells, Incubation, Reagent, etc.); VALUE; DESCRIPTION 0; Compounds; 25 nl; Follow-up compounds dispensed at 25 nl/well with Labcyte Echo 655 acoustic dispenser in triplicate Aurora ChemLib 1536K black/clear bottom, low base, TC 1536-well plates (00019324). Also dispensed 25 nl/well DMSO control, ruxolitinib IFN-b inhibitor control titration, and digitonin cytotoxic control 1a; Cells; 5 uL; Multidrop Combi (Thermo Scientific) to seed 125 cells/well into eight plates in 5 ul/well of iHSKM growth medium (GM) without dexamethasone into columns 1+2. Add metal lids with gas-exchange holes 1b; Cells; 5 uL; Multidrop Combi (Thermo Scientific) to seed 125 cells/well into eight plates in 5 ul/well of iHSKM GM without dexamethasone + 4 ng/ml IFN-b into columns 3 - 48. […]
% is set by controls: 0 for no effect and ±100 for the full control effect; potency is the fitted concentration of half-maximal effect.

Compound | Potency | activity change, negative = inhibition
C=C1C(=O)O[C@@H]2[C@H]3O[C@]3(C)CCC=C(C)CC[C@@H]12 | 8.14 µM (active) | –
O=C(/C=C\n1cnc(-c2cc(C(F)(F)F)cc(C(F)(F)F)c2)n1)NNc1cnccn1 | – | -8.84%
C[C@@H]1CCN(C(=O)CC#N)C[C@@H]1N(C)c1ncnc2[nH]ccc12 | – | 0.722%
CCCCc1nc2cc(/C=C/C(=O)NO)ccc2n1CCN(CC)CC | – | -17.6%
O=c1[nH]c2cc(Cl)ccc2c(O)c1-c1ccc(Oc2ccccc2)cc1 | – | 2.3%
Cc1sc2c(c1C)C(c1ccc(Cl)cc1)=N[C@@H](CC(=O)Nc1ccc(OCCOCCOCCOCCNc3cccc4c3C(=O)N(C3CCC(=O)NC3=O)C4=O)cc1)c1nnc(C)n1-2 (stereo not given in full) | – | 22.8%
Cc1ncc(-c2ccnc(Nc3ccc(S(C)(=O)=O)cc3)n2)n1C(C)C | – | 0.722%
C[C@H]1C[C@@H]2[C@H]([C@@H](O)C[C@@]3(C)[C@H]2CC[C@]3(O)C(=O)CO)[C@@]2(C)C=CC(=O)C=C12 | – | 1.81%
OC1CCC(Oc2cccc3cnc(Nc4ccc5nc[nH]c5c4)nc23)CC1 (stereo not given) | – | 6.19%
Cc1c(C(=O)Nc2ccc(Oc3ccnc4[nH]cc(-c5ccccc5)c34)c(F)c2)c(=O)n(-c2ccc(F)cc2)n1C | – | -17.2%
CC(C)(C)c1cnc(CSc2cnc(NC(=O)C3CCNCC3)s2)o1 | – | 1.09%
O=C(/C=C/c1cccc(S(=O)(=O)Nc2ccccc2)c1)NO | – | -0.722%
Cc1ccc(C(N)=O)cc1Nc1nccc(-c2cn(C(C)C)c3cnccc23)n1 | – | 0.513% [at 99.5 µM]
CC(C)(C)c1nc(-c2cccc(NS(=O)(=O)c3c(F)cccc3F)c2F)c(-c2ccnc(N)n2)s1 | – | 9.89%
CC[C@H](CC#N)OC(=O)N[C@@H](C)c1cccc(NC(=O)Nc2ccc(-c3cnco3)c(OC)c2)c1 | – | -3.25%
O=C(CCCCCCC(=O)Nc1ccccc1)NO | – | 4.55%
CC[C@@]1(O)C(=O)OCc2c1cc1n(c2=O)Cc2cc3c(CN(C)C)c(O)ccc3nc2-1 | – | -1.12%
CCc1c2c(nc3ccc(O)cc13)-c1cc3c(c(=O)n1C2)COC(=O)[C@]3(O)CC | – | 14.7%
CC1=C(CO)C(=O)O[C@@H]([C@@H](C)[C@H]2CC[C@H]3[C@@H]4C[C@H]5O[C@]56[C@@H](O)C=CC(=O)[C@]6(C)[C@H]4CC[C@]23C)C1 | 2.05 µM (active) | –
CS(=O)(=O)N1CCC(NC(=O)c2[nH]ncc2NC(=O)c2c(Cl)cccc2Cl)CC1 | – | -1.09%

Compound | Potency | activity change, negative = inhibition
CC(=O)OCC(=O)[C@@]12OC(C)(C)O[C@@H]1C[C@H]1[C@@H]3C[C@H](F)C4=CC(=O)C=C[C@]4(C)[C@@]3(F)[C@@H](O)C[C@@]12C | – | -0.722%
O=C1NCCc2[nH]c(-c3ccncc3)cc21 | – | -11.3%
Cc1ccc(NC(=O)NCc2ccc3c(c2)CN(C2CCC(=O)NC2=O)C3=O)cc1Cl (stereo not given) | – | 9.81%
NS(=O)(=O)OC[C@@H]1C[C@@H](n2ccc3c(N[C@H]4CCc5ccccc54)ncnc32)C[C@@H]1O | – | 11.7%
CC(C)c1c2cc(-c3ccnc(NC4CCC(NC5CCOCC5)CC4)n3)ccc2nn1C (stereo not given) | – | -7.1%
O=C(/C=C/C#Cc1cccc(NS(=O)(=O)c2ccccc2)c1)NO | – | -5.42%
CCCCC(=O)O[C@]1(C(=O)CO)[C@@H](C)C[C@H]2[C@@H]3CCC4=CC(=O)C=C[C@]4(C)[C@@]3(F)[C@@H](O)C[C@@]21C | – | -2.37%
Cc1[nH]c2ccccc2c1CCNCc1ccc(/C=C/C(=O)NO)cc1 | – | -8.01%
Cc1cnc(Nc2ccc(N3CCN(C)CC3)cc2)nc1Nc1cccc(S(=O)(=O)NC(C)(C)C)c1 | 20.5 µM (active) | –
CCc1cnn2c(NCc3ccc[n+]([O-])c3)cc(N3CCCC[C@H]3CCO)nc12 | – | 1.64%
Cc1ccc(-c2ncn(-c3ccc(Nc4nccc(-c5cccc(N6CCOCC6)c5)n4)cc3)n2)cn1 | – | -0.586%
CCNC(=O)c1noc(-c2cc(C(C)C)c(O)cc2O)c1-c1ccc(CN2CCOCC2)cc1 | – | 23.3%
COc1cccc(-c2cc(F)ccc2[C@H]2Cc3nc(N)nc(C)c3C(=O)N2)n1 | – | -5.61%
CCOc1cc2ncc(C#N)c(Nc3ccc(F)c(Cl)c3)c2cc1NC(=O)/C=C/CN(C)C | 16.2 µM (active) | –
CC(C)C[C@H](NC(=O)CNC(=O)c1cc(Cl)ccc1Cl)B1OC(=O)CC(CC(=O)O)(C(=O)O)O1 (stereo not given in full) | – | -1.81%
C[C@]12C=CC(=O)C=C1CC[C@H]1[C@@H]3C[C@@H](O)[C@](O)(C(=O)CO)[C@@]3(C)C[C@H](O)[C@@]12F | – | 6.5%
NC(=O)c1cnc2[nH]ccc2c1NC1C2CC3C[C@H]1CC(O)(C3)C2 (stereo not given in full) | – | -0.722%
CC(C)c1cc(CNc2nc(Nc3cc(C4CC4)[nH]n3)cc(N3CCN(C)CC3)n2)on1 | – | -19.3%
COc1ccc(CNc2nc(N(CCO)CCO)nc3c2ncn3C(C)C)cc1 | – | -27.7%
O=C(Nc1cn[nH]c1-c1nc2ccc(CN3CCOCC3)cc2[nH]1)NC1CC1 | – | -21.8%
